{"source": "PubChem BioAssay AID2490", "about": "(National Center for Advancing Translational Sciences (NCATS), 2010)", "note": "The source made the active and inactive calls. Calls come from the whole dose curve."}
{"target": "Thyroid hormone receptor beta (Homo sapiens) (UniProt P10828)", "sequence (P10828 whole entry, looked up, the tested form may be a part)": "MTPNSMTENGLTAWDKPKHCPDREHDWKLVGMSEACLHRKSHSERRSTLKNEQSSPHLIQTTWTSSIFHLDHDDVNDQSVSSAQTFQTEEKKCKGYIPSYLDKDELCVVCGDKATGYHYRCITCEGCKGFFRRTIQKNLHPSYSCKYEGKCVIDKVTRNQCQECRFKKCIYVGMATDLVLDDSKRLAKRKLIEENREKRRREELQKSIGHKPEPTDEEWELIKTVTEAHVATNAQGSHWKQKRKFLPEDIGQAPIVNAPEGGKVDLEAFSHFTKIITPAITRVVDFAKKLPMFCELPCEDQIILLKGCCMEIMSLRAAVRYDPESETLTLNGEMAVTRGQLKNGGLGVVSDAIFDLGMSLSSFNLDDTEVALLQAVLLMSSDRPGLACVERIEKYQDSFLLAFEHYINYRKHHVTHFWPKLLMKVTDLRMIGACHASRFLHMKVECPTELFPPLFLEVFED", "assay": "Secondary Confirmation Assay for Inhibitors of the Interaction of Thyroid Hormone Receptor and Steroid Receptor Coregulator 2, Texas Red Fluoroprobe", "conditions": "TRb LBD / Texas Red SRC2 peptide fluorescence polarization", "description": "NIH Molecular Libraries Probe Production Network [MLPCN] NIH Chemical Genomics Center [NCGC] MLPCN Grant: DK058080 Assay Provider: R. Kip Guy, St. Jude Children's Research Hospital NCGC Assay Overview: Thyroid receptor (TR) regulates many homeostatic processes including basal metabolism, cardiovascular function, body weight, and lipid trafficking. TR modulators are potential therapeutics for obesity and hyperlipidemias but current thyroid analogs have undesirable side effects, particularly cardiac stimulation. To identify inhibitors that specifically prevent the interaction of TR with the steroid receptor coregulator 2 (SRC2), a fluorescence polarization assay was screened (Arnold et al., 2006). This assay detects the interaction of the ligand-binding domain of human TRb with a Texas Red labeled SRC2 peptide, corresponding to a 20 amino acid region of the nuclear receptor interaction domain. Small molecule inhibitors that block the interaction of TR and SRC2 are detected by a decrease in fluorescence polarization.\nNCGC Assay Protocol Summary: Twenty uL/well 0.6 uM TRb and 20 nM Texas Red labeled SRC2-2 in protein buffer (20mM Tris hydrochloride, pH 7.4, 100mM NaCl, 10% glycerol, 1mM EDTA, 0.01% NP-40, 1mM DTT, 1uM T3 and 4% DMSO) was dispensed into black solid 384-well plates (Costar 3710) using a Biomek FX (Beckman Coulter) liquid handling system. Following transfer of 260 nL compound (ranging from 7 nM to 130 uM), the plates were incubated 3 hr at ambient temperature. The plates were read by an Envision (Perkin Elmer) to detect fluorescence polarization of SRC2 Texas Red (555 nm excitation and 632 nm emission). Arnold, L. A.; Estebanez-Perpina, E.; Togashi, M.; Shelat, A.; Ocasio, C. A.; McReynolds, A. C.; Nguyen, P.; Baxter, J. D.; Fletterick, R. J.; Webb, P.; Guy, R. K. A high-throughput screening method to identify small molecule inhibitors of thyroid hormone receptor coactivator binding. Sci STKE 2006, p 13."}
{"compound": "O=C(COC(=O)c1cccc([N+](=O)[O-])c1Cl)NC1C2CC3CC(C2)CC1C3", "note": "(stereo not given)", "outcome": "inactive"}
{"compound": "CC(=O)c1cccc(NC(=O)C(C)OC(=O)c2ccc(S(C)(=O)=O)c([N+](=O)[O-])c2)c1", "note": "(stereo not given)", "Potency": "50.9 µM (active)"}
{"compound": "CS(=O)(=O)c1ccc(-c2nc(C(=O)NC3C4CC5CC(C4)CC3C5)cs2)cc1[N+](=O)[O-]", "note": "(stereo not given)", "Potency": "10.1 µM (active)"}
{"compound": "CCN1CCN(C(=O)COC(=O)c2ccc(S(C)(=O)=O)c([N+](=O)[O-])c2)C(C)C1", "note": "(stereo not given)", "outcome": "inactive"}
{"compound": "CC(=O)c1cccc(NC(=O)COC(=O)c2ccc(S(C)(=O)=O)c([N+](=O)[O-])c2)c1", "outcome": "inactive"}
{"compound": "CC(OC(=O)c1ccc(S(C)(=O)=O)c([N+](=O)[O-])c1)C(=O)NC12CC3CC(CC(C3)C1)C2", "note": "(stereo not given)", "Potency": "2.1 µM (active)"}
{"compound": "O=C(COC(=O)c1ccc(C(F)(F)F)cc1)NC(=O)C1CCCCC1", "outcome": "inactive"}
{"compound": "CCc1nc(-c2ccc(S(C)(=O)=O)c([N+](=O)[O-])c2)sc1C(=O)NC1C2CC3CC(C2)CC1C3", "note": "(stereo not given)", "Potency": "3 µM (active)"}
{"compound": "CCCC1CCN(C(=O)COC(=O)c2ccc(S(C)(=O)=O)c([N+](=O)[O-])c2)CC1", "Potency": "3.3 µM (active)"}
{"compound": "COc1cccc(CNC(=O)COC(=O)c2ccc(S(C)(=O)=O)c([N+](=O)[O-])c2)c1", "Potency": "64.6 µM (active)"}
{"compound": "CS(=O)(=O)c1ccc(C(=O)OC(C(=O)NC2C3CC4CC(C3)CC2C4)c2ccccc2)cc1[N+](=O)[O-]", "note": "(stereo not given)", "Potency": "3.9 µM (active)"}
{"compound": "O=C(COC(=O)c1cc([N+](=O)[O-])ccc1Cl)NC1C2CC3CC(C2)CC1C3", "note": "(stereo not given)", "outcome": "inactive"}
{"compound": "CCN(CC)C(=O)COC(=O)c1ccc(S(C)(=O)=O)c([N+](=O)[O-])c1", "Potency": "41.3 µM (active)"}
{"compound": "O=C(COC(=O)c1ccc(F)c([N+](=O)[O-])c1)NC1C2CC3CC(C2)CC1C3", "note": "(stereo not given)", "Potency": "14.3 µM (active)"}
{"compound": "O=C(COC(=O)c1ccc2ncsc2c1)NC(=O)C1CCCCC1", "outcome": "inactive"}
{"compound": "CS(=O)(=O)c1ccc(C(=O)OCC(=O)N2CCN(C3CCCCC3)CC2)cc1[N+](=O)[O-]", "Potency": "16.1 µM (active)"}
{"compound": "O=C(COC(=O)c1cccc([N+](=O)[O-])c1)NC1C2CC3CC(C2)CC1C3", "note": "(stereo not given)", "outcome": "inactive"}
{"compound": "O=C(COC(=O)c1ccc(Cl)c([N+](=O)[O-])c1)NC1C2CC3CC(C2)CC1C3", "note": "(stereo not given)", "outcome": "inactive"}
{"compound": "CS(=O)(=O)c1ccc(C(=O)OCC(=O)N2CCNc3ccccc32)cc1[N+](=O)[O-]", "Potency": "1.1 µM (active)"}
{"compound": "CS(=O)(=O)c1ccc(-c2nnc(-c3ccccc3)o2)cc1[N+](=O)[O-]", "outcome": "inactive"}
{"compound": "C#CC1(NC(=O)COC(=O)c2ccc(S(C)(=O)=O)c([N+](=O)[O-])c2)CCCCC1", "Potency": "9.2 µM (active)"}
{"compound": "CC1CCN(C(=O)COC(=O)c2ccc(S(C)(=O)=O)c([N+](=O)[O-])c2)CC1", "Potency": "9.8 µM (active)"}
{"compound": "CS(=O)(=O)c1ccc(C(=O)OCC(=O)N2CC(=O)Nc3ccccc32)cc1[N+](=O)[O-]", "Potency": "3.8 µM (active)"}
{"compound": "CS(=O)(=O)c1ncc(C(=O)OCC(=O)NC2C3CC4CC(C3)CC2C4)cn1", "note": "(stereo not given)", "Potency": "3.2 µM (active)"}
{"compound": "CC(C)CN1CCN(C(=O)COC(=O)c2ccc(S(C)(=O)=O)c([N+](=O)[O-])c2)CC1", "Potency": "42.4 µM (active)"}
{"compound": "CS(=O)(=O)c1ccc(C(=O)OCC(=O)N2Cc3ccccc3C2)cc1[N+](=O)[O-]", "Potency": "3 µM (active)"}
{"compound": "Cc1cc(C(=O)OCC(=O)NC(=O)C2CCCCC2)ccc1[N+](=O)[O-]", "outcome": "inactive"}
{"compound": "CS(=O)(=O)c1ccc(C(=O)OCC(=O)N2CCN(Cc3ccccc3)CC2)cc1[N+](=O)[O-]", "Potency": "15.3 µM (active)"}
{"compound": "O=C(COC(=O)c1cc([N+](=O)[O-])ccc1F)NC1C2CC3CC(C2)CC1C3", "note": "(stereo not given)", "outcome": "inactive"}
{"compound": "CN1CCN(C(=O)COC(=O)c2ccc(S(C)(=O)=O)c([N+](=O)[O-])c2)CC1", "outcome": "inactive"}
{"compound": "Cc1ccccc1NC(=O)COC(=O)c1ccc(S(C)(=O)=O)c([N+](=O)[O-])c1", "outcome": "inactive"}
{"compound": "CS(=O)(=O)c1ccc(C(=O)OCC(=O)NC2C3CC4CC(C3)CC2C4)cc1[N+](=O)[O-]", "note": "(stereo not given)", "Potency": "1.6 µM (active)"}
{"compound": "CS(=O)(=O)c1ccc(C(=O)OCC(=O)NC(=O)C2CCCCC2)cc1[N+](=O)[O-]", "Potency": "1.4 µM (active)"}
{"compound": "CS(=O)(=O)c1ccc(C(=O)OCC(=O)NC(=O)NC2CCCCC2)cc1[N+](=O)[O-]", "Potency": "19.1 µM (active)"}
{"compound": "CS(=O)(=O)c1ccc(C(=O)OCC(=O)N2CCOCC2)cc1[N+](=O)[O-]", "outcome": "inactive"}
{"compound": "CC1CCN(C(=O)C(C)OC(=O)c2ccc(S(C)(=O)=O)c([N+](=O)[O-])c2)CC1", "note": "(stereo not given)", "Potency": "6.4 µM (active)"}
{"compound": "CS(=O)(=O)c1ccc(C(=O)OCC(=O)N2CCN(c3ccccc3)CC2)cc1[N+](=O)[O-]", "Potency": "24.7 µM (active)"}
{"compound": "CS(=O)(=O)c1ccc(C(=O)OCC(=O)N2CCCCC2)cc1[N+](=O)[O-]", "Potency": "20.5 µM (active)"}
{"compound": "CS(=O)(=O)c1ccc(C(=O)OCC(=O)N2CCC(c3ccccc3)CC2)cc1[N+](=O)[O-]", "Potency": "6.2 µM (active)"}
{"compound": "C[S+](=O)([O-])c1ccc(C(=O)OCC(=O)N2CCNC(=O)C2)cc1[N+](=O)[O-]", "outcome": "inactive"}
